Measurements from PubChem BioAssay (NCI).
Compounds without any hit were thinned out: in the full panel of roughly 79,000, 15% have a hit. Values without a mark were called inactive. Active and inactive are the calls of the source. Rule as the data show it: active = growth inhibition above about 70%; inactive = the rest.

Assay: NCI Yeast Anticancer Drug Screen. Data for the bub3 strain (AID 167)
Conditions: S. cerevisiae bub3 mutant strain, at 1.2 µM, stronger effect = higher value
Method in brief: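 In this screen, a yeast mutant lacking normal mitotic checkpoint function is challenged with compound. Relative growth versus vehicle gives the inhibition value.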
`COc1ccc(/C=C2\CCc3ccccc3C2=O)cc1OC` gave a growth inhibition of 24%.
In the case of `O=Cc1ccccc1B(O)O`, the growth inhibition is reported as -14%.
For `CC(=O)CC[N+](C)(C)C`, the growth inhibition was 12%.
Compound `O=C(O)[C@H]1[C@@H](C2CCCCC2)O[C@@H](C2CCCCC2)O[C@H]1C(F)(F)F` has a growth inhibition of -4%.
With `CN(NC(=O)/C(=C/C=C/c1ccccc1)NC(=O)c1ccccc1)C1=C(Cl)C(=O)[N+](c2ccccc2)=CC1` the growth inhibition was 1%.
Compound `CCCCOc1ccc(Nc2c3ccccc3nc3ccccc23)cc1` has a growth inhibition of -56%.
With `N#C/C(=C1C=C/C(=N\O)C(Cl)=C\1)c1ccccc1` the growth inhibition was -1%.
For `COc1ccc(C(=O)OCCc2ccccc2)cc1`, the growth inhibition was 2%.
With `Cc1c2ccncc2c(C)c2c1oc1ccccc12` the growth inhibition was 19%.
Work on `CCCC#CCOC(=O)c1cc([N+](=O)[O-])cc([N+](=O)[O-])c1` yielded a growth inhibition of -9%.
`Nc1nc(Nc2ccccc2)nc(Nc2ccccc2)n1` showed a growth inhibition of -4%.
In the case of `COc1ccc(/C=C2\S/C(=N/Nc3nc(-c4ccccc4)cs3)NC2=O)cc1OC`, the growth inhibition is reported as 82% (active).
Compound `CC(O)CN1C(=O)c2cccc3cc([N+](=O)[O-])cc(c23)C1=O` (configuration not stated) has a growth inhibition of -8%.
In the case of `Cn1c(COc2ccc(/C=N/NC(=O)CCC(=O)N/N=C/c3ccc(OCc4c[n+]5ccccc5n4C)cc3)cc2)c[n+]2ccccc12`, the growth inhibition is reported as -3%.
In the case of `COC1=C(N=[N+]=[N-])C(=O)c2ncccc2C1=O`, the growth inhibition is reported as 7%.
In the case of `CCN(CC)c1ccc(N=Nc2cc(S(=O)(=O)O)ccc2O)c(O)c1`, the growth inhibition is reported as 24%.
`O=C1C(C(O)(C(F)(F)F)C(F)(F)F)CCC1C(O)(C(F)(F)F)C(F)(F)F` (configuration not stated) showed a growth inhibition of -1%.
